From the supplement of paper PMC11417369
Whole data set: some 25,000 sequences, median “ln(normalized median fluorescence intensity)” near 6.7, cut for the highest 2% near 10. The full list was thinned out, with the highest values kept by preference.

What follows are sequences tested on PfHDP1 homeodomain (GST-tagged) (assay: gcPBM binding intensity (ln(normalized median fluorescence intensity)); higher = stronger DNA binding).
Summary of the method: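 Binding intensity is defined as the maximum Masliner-normalised natural-log median intensity across replicate spots for either probe orientation. It was measured on an Agilent 4 × 180k array of primer-extended double-stranded 36-bp intergenic genomic probes and negative controls, to which GST-tagged P. falciparum DNA-binding domains made in E. coli were applied for 1 h in 1× PBS with 1% milk, 0.2 mg/ml BSA, 0.5% salmon testes DNA and 0.03% Triton X-100. Detection was by Alexa488 anti-GST antibody and scanning at 488 nm.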

Sequence | gcPBM binding intensity (ln)
AATATTTTAAATATTGCATGCAATGAAAAATGTAAA [TGCATGCA_site139] | 7.73
TATAAAAATAATATTACACACATGTAAAATGGGGGT [CACACA_site9071] | 7.03
TTTTTTTTTTTTTATACACACATTAAAATAAAAAAG [CACACA_site3946] | 6.74
TTACATGCTAAAATTTGTACATATATGATAAATATT [XGTACX_site2648] | 6.47
ATAAAGCCATACAATACACACATTTTACATGGGGGT [CACACA_site9072] | 7.27
TATTTTCATTTGCGCGCACACAATAATAATTTTTGG [CACACA_site3525] | 8.28
AGAAAGAAAATATATACACACAAAAAAAAATATATA [CACACA_site1412] | 6.61
TAAATTTTAATATGCACACAAAATGTTATATTAAAA [CACACA_site4366] | 9.86
GATCCTGGTTCTTGTGGTACTTGTTCATTTGTTATA [XGTACX_site7164] | 6.69
TATAAATACATACATACACACATATATATATATATT [CACACA_site6116] | 6.81
GATGATACACAGGTGTTGCACTTAAATGCAGTTCTT [GTGCAC_site9627] | 8.13
TATTTAACACCTTATACACACTTTCTTCCTTTTTTA [CACACA_site4590] | 7.12
TTCTGTATACGGTGTGCACACAATTAAAAAAAAAAA [CACACA_site1416] | 10.8
TATTCATATTTAAAGGTGCAATATTTATTTTGTACA | 9.16
CAAATAGCTAGCTGTGCACACAAACATATTTTCCAA [CACACA_site879] | 11
AGAACTTTTAATGGATGTACAGTTATTTTATTATTT [XGTACX_site6226] | 6.12
GGCTTTTTTTAATATGCACACATATATTTTATATAT [CACACA_site8647] | 10.2
TATAATAAATCATATGCATGTTGAAAAAAAAAAAAA [TGCATGCA_site923] | 6.46
ATATTTTACAAATGCACACATAATTTTTTTTTTTTT [CACACA_site2763] | 10.5
GAAAAATATATTCTGGTGCATGAATAAAATCATAAA | 9.33
ATATATATATATAGTGCACACATATAAAATATATAT [CACACA_site8884] | 10.3
AAAGAAATGAAATATACACACATACATAAATACATA [CACACA_site6081] | 6.68
TATATATATATATTCACACATAAAAATAAAATAAAA [CACACA_site4774] | 8.8
GGATGCACACAAAAGGGTACATAAGAAAAAAACAGG [XGTACX_site8570] | 9.42

Sequence | gcPBM binding intensity (ln)
TATATGTAGATTAAACGTACTTACAACGGAATTATC [XGTACX_site3036] | 6.67
TATATAATATATAAATGTACTTTTGTCTTATATGAA [XGTACX_site7211] | 6.32
TATATATATATGTGCACACATAATAAAAAAAAAAAT [CACACA_site3831] | 9.99
TGTATGTTTGGGTGCACACATAAATATTATATATAG [CACACA_site3397] | 10.2
ATTTACATTATATTGAATATGCCATATTATATTATT [CACACA_negctrl_site811] | 6.59
TATATAACCGAGTGCACACACAAAAAAAAAGTGAAC [CACACA_site6806] | 10.8
GTATTATATTTCAACTGTACGTAAAACTATTAAAAT [XGTACX_site3679] | 6.55
AATTAAAAAATTTATGCACACTTTAAAAAAAAAAAA [CACACA_site5962] | 9.66
TATAATATAATTAAAAGTACTTAAAAAAGAATGAAA [XGTACX_site1157] | 6.99
TATTTTATAATAGGCACACATATAAAAATATATATA [CACACA_site4127] | 6.57
AGTAGTCTGGAGAAGAGTACACAGTATCTGGTAACA [XGTACX_site2032] | 6.02
ATATTATTTTATGCTACACACATTTTCTCTTATAAA [CACACA_site943] | 7.25
TGTGTCAAATAATTAATGTCATATATATTTTGTATA [CACACA_negctrl_site1479] | 6.11
ATATACATATATATGGGTACATATATTAATATATAT [XGTACX_site8358] | 6.74
TGTATGTATTTTCAATGTACATAAAAAAAAAAAAAA [XGTACX_site4397] | 6.71
AATCATATTAGTATGGTGCAATATATATATAAATAT [GTGCAC_site9800] | 10.5
TAATATAATATATGCACACAAATATGTATTTATGTG [CACACA_site5210] | 10.1
AATATAAATAAAAACACACACACACCCATATATATA [CACACA_site2267] | 7.13
ATATATATAACAAAAGTGCATTAAGGGGATGCTATA | 8.66
AAATAAAATTTTATGTGTACGCAAAAAGTTGTAAGC [XGTACX_site8911] | 7.29
TATGGAAGAAAATATACACACAAAAAAAAAAAATGT [CACACA_site1486] | 6.58
ATATATCATATTATAGTGCATTTATAATAATATTAT | 8.51
AGCCATATCTTTTTTGCACACACTACAATAAAACAA [CACACA_site1650] | 10.1
ATATTTATAAATTGCACACAAATAATAACATTCTAT [CACACA_site2357] | 10.4

Sequence | gcPBM binding intensity (ln)
ATGTTTTTTATTCTTCGTACGTATGAACGATAGTGT [XGTACX_site4225] | 6.71
AAAATAAGTAATTACTAATATATAAATTAATAATTA [CACACA_negctrl_site1602] | 5.84
GTATGGCGTATCATATGTACTAAAAAAAAATAAAAA [XGTACX_site5101] | 6.49
AAAAGATAATTATGCACACACACACCCAGACACAAC [CACACA_site5428] | 10.4
ATATTTAATGTTAATTGTACATATTATATATATATA [XGTACX_site6095] | 8.49
CAAAACATTTTATCTACACACATATATAAATAAATA [CACACA_site3220] | 6.36
AGGGAATATTTTTATGCATGTGCTTACACATTACAA [TGCATGCA_site830] | 6.83
AATTAACAAAGACACACACACACACGCACAAAAAAA [CACACA_site6388] | 7.33
TAGAAGTACATATATGCATGTTAATTTTAAAGGAGG [TGCATGCA_site538] | 6.9
TTCCTCTTAATATGTGCACACTAAATTATAACCTAA [CACACA_site5751] | 11.3
TTATGGTGCATGAAATCACACATTGATATATATGCT [CACACA_site5352] | 8.81
AAAAAAAAAAAAAACACACACACACCCATAAATATA [CACACA_site151] | 6.87
TTTGTTTTATCTTATATGCACACGATAAAAAAAAAA [CACACA_site2673] | 9.69
TTATATGTATTTCTTTGTACACATTTTTATATATAT [XGTACX_site1462] | 7.16
TTTTTTTTTTTTTTTGTGCACAATATAATTTTTAAT [GTGCAC_site9747] | 10.8
TGAATAAATATATATACACACCCATATATATATATA [CACACA_site8833] | 9.21
ATTTATTTCTTGTTAGTGCACTTTCTTTGGTAAAAT | 10.9
TATATTTTAATTTGAAGTACTAATATTTATTTATAT [XGTACX_site7458] | 6.14
AATATTTTTTTTTAAACATGCATATTTGCATTACCC [TGCATGCA_site437] | 8.67
TTAAACTTGTTTTGGATGCACTATATAATTCATTTT [GTGCAC_site9549] | 7.2
AAAATATAATATAATGCACACATAAACAAAAAAAAA [CACACA_site8161] | 10.1
ATTATCCATGCATTTACACACACACCCAAAAAAATT [CACACA_site4101] | 7.67
GTGCAAAATATTTTTACACACAAATTTTTACAACAG [CACACA_site3357] | 8.07
GTGCAAAATATTTTTACACACAAATTCTTACAACAG [CACACA_site7556] | 7.77

Sequence | gcPBM binding intensity (ln)
ATCTTATATATACGTTGTACTACAGGATATGTCATA [XGTACX_site5734] | 6.63
TATAACAAGTTATAAAGTACAAATGTTGAATTTTAT [XGTACX_site4673] | 6.07
AAAAAAAAATTAAACATACACACGTTACTATTTTTA [CACACA_site1687] | 6.29
AAAGAAAGAAAGAAAAGTACTTAAACTTTTAAAAAT [XGTACX_site8531] | 6.03
TGTGTTTATACGTTTTGTACATATTTTTATTTTGTA [XGTACX_site6425] | 6.74
ATTATTACTTTTTGAGTGCACATACACACAGACATA | 10
ATTGAATATGTAAATGCACACCAAAAAAAAAAAAAA [CACACA_site9189] | 9.61
TCAACAAATAAACTTTGTACATATATACAAAATATA [XGTACX_site4447] | 6.27
AATTTAATTTTTTCGTGTACTTATATAGGAGGTTTT [XGTACX_site8310] | 6.76
TGTTATTACTTTATATCATCTTAAAATAAGCATATT [CACACA_negctrl_site1501] | 6.26
TATAATAATAATGATAGTACGTATGAGTTCAAGAAA [XGTACX_site4918] | 6.34
ATCATTTGCATACGCACACACACATAAAAAGAAAAA [CACACA_site355] | 8.44
CATTTATATAAAGAATGTACACACAGAAATGCACAC [XGTACX_site4718] | 9.03
TATAAATTAAAATGTGTGCACTAAATTGAAATAGAA | 10.6
TATGCACACAATATATGTACTTATATATTTTAAAAA [XGTACX_site5482] | 9.96
TATATATATATGTGCACACCAATTGTATGTAATATA [CACACA_site3889] | 10.6
AAAATTAAAATAGTAATACACACTTCATAGGAAATG [CACACA_site1762] | 6.02
TTTTTTATTTATTGTTATACATCTTACTACTTATAA [GTGCAC_negctrl_site381] | 6.63
CAAAACAAAGTTGCCGCACACAGATACGCACCCAAG [CACACA_site3455] | 7.09
ATATATACATATAAATGTACATAATTATTATGCACA [XGTACX_site1261] | 9.09
AAATAAATCTTATGCACACAAATAATTAATGAAACA [CACACA_site5011] | 10.6
AAATAAAAATTAAAAAAATAGAAACGAATTGAATGC [TGCATGCA_negctrl_site365] | 6.69
TATATTAAACTTTGCACACATAATTTAACTACAAAG [CACACA_site3441] | 10.5
